High-throughput results from PubChem.
Hits are enriched below; roughly 1.8% of the tested compounds scored in any of these assays.
LYPLA1 counter: LYPLA1 inhibitors, primary screen, counter-screen for PME1 inhibitor project, biochemical, fluorescence polarization, FP-Rh probe ABPP; hit rate 0.16% among 320,000; AID 2174, 2009; recombinant LYPLA1; Acyl-protein thioesterase 1 (Homo sapiens), O75608; inhibition, % at 5.9 µM;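 active means inhibition above the mean of all tested compounds plus 3 SD, set per campaign, cut at about 14% in these data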;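 further: inhibitors block serine hydrolase probe labeling of LYPLA1 so polarization falls; 0% = enzyme with DMSO and 100% = wells lacking LYPLA1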
LYPLA2 counter: LYPLA2 inhibitors, primary screen, counter-screen for PME1 inhibitor project, biochemical, fluorescence polarization, FP-Rh probe ABPP. Acyl-protein thioesterase 2 (Homo sapiens), O95372. recombinant LYPLA2. inhibition, % at 5.9 µM. hit rate 0.38% among 320,000. AID 2177, 2009;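 active means inhibition above the screen-wide mean plus 3 SD, limit set per campaign, cut at about 26% in these data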;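 further: 0% = LYPLA2 with DMSO and 100% = wells lacking LYPLA2 enzyme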
GSTO1 counter: inhibitors of recombinant GSTO1, primary screen, counter-screen for RBBP9 inhibitor project, biochemical, fluorescence polarization; Glutathione S-transferase omega-1 (Homo sapiens), P78417; activity-based probe fluorescence polarization; inhibition, % at 5.96 µM; hit rate 1.1% among 300,000; AID 1974, 2009;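 active means inhibition above the campaign mean inhibition plus 3 SD, cut at about 35% in these data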;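 further: 0% = GSTO1-1 with DMSO and 100% = wells lacking GSTO1-1 enzyme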
Fam108B counter: mouse Fam108B serine hydrolase inhibitors, primary screen, counter-screen for RBBP9 inhibitor project, biochemical, fluorescence polarization; hit rate 0.33% among 300,000; recombinant Fam108B, FP-Rh probe fluorescence polarization; inhibition, % at 9.51 µM;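 active means inhibition above the screen mean inhibition plus 3 SD, computed separately per campaign, cut at about 18% in these data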;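 further: inhibitors lower polarization as less probe binds the enzyme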
PME-1 primary: PME-1 inhibitors via competitive probe labeling, primary screen, biochemical, fluorescence polarization, FP-Rh probe, HTS; recombinant PME-1; inhibition, % at 5.9 µM; hit rate 0.53% among 320,000;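 active means inhibition above the campaign mean of all compounds plus 3 SD, cut at about 26% in these data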;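 further: competitive labeling of PME-1 active site by serine hydrolase directed probe; 0% = PME-1 with DMSO and 100% = wells lacking PME-1 enzyme; inhibitors block probe labeling so polarization falls and inhibition rises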
PAD4 inh: human PAD4 inhibitors, primary screen, biochemical, fluorescence polarization, 1536-well format. Protein-arginine deiminase type-4 (Homo sapiens), Q9UM07. recombinant PAD4, RCA probe fluorescence polarization. inhibition, % at 6.36 µM. hit rate 0.41% among 330,000. AID 485272, 2010;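 active means percent inhibition above a cutoff equal to the mean of all tested compounds plus 3 SD, cut at about 15% in these data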;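 further: 0% = PAD4 with RCA probe and DMSO and 100% = probe without PAD4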
Target sequence (Q9UM07 whole entry, looked up): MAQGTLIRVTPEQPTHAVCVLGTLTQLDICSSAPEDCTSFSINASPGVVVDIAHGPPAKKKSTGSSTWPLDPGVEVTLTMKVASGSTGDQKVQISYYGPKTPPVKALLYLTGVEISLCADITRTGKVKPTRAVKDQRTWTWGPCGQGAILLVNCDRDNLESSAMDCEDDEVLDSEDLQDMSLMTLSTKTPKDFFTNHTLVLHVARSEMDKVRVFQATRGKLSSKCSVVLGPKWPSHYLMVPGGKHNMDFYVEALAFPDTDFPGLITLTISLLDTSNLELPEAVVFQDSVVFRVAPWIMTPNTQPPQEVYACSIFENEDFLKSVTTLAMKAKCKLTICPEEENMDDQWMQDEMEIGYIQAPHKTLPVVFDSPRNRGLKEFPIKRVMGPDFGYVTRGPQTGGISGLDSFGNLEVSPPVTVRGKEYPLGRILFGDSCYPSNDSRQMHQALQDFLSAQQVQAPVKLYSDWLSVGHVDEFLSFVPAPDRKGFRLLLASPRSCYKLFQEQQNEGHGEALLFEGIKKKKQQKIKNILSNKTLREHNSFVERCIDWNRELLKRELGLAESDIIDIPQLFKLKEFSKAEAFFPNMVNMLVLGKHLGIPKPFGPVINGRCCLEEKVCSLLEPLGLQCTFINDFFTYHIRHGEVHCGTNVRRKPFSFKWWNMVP
LYPLA1 conf: LYPLA1 inhibitors, retest, confirmation, counter-screen for PME1 inhibitor project, biochemical, fluorescence polarization, FP-Rh probe ABPP | AID 2233, 2010 | recombinant LYPLA1 | inhibition, % at 5.9 µM | hit rate 69% among 480 | shares compounds with LYPLA1 counter;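 active means mean inhibition across replicates above the hit cutoff set in the primary screen, cut at about 15% in these data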;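 further: loss of FP-Rh probe labeling of LYPLA1 seen as lower polarization; 0% = LYPLA1 with DMSO and 100% = wells lacking LYPLA1 enzyme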
LYPLA2 confirm: LYPLA2 inhibitors, retest, confirmation, counter-screen for PME1 inhibitor project, biochemical, fluorescence polarization, FP-Rh probe ABPP; recombinant LYPLA2; inhibition, % at 5.9 µM; hit rate 72% among 1,100; AID 2232, 2010; shares compounds with LYPLA2 counter;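 active means mean inhibition across replicates above the hit cutoff set in the primary screen, cut at about 26% in these data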;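 further: blocked labeling of the enzyme by serine hydrolase FP-Rh probe lowers polarization; 0% = enzyme with DMSO and 100% = wells lacking LYPLA2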
Starred values were filed as active, the others as inactive; nt = no result given; ! = a repeat was not active.

SMILES	LYPLA1 counter	LYPLA2 counter	GSTO1 counter	Fam108B counter	PME-1 primary	PAD4 inh	LYPLA1 conf	others
Cc1ccc(C(=O)ON=C2CCN(c3ccc([N+](=O)[O-])cc3)CC2)cc1	23.0*	55.0*	0.0	-3.9	-0.3	0.0	28.5*	LYPLA2 confirm=47.1*
O=[N+]([O-])c1ccc(N2CCC(=NOCc3ccc(Cl)cc3)CC2)cc1	58.3*	77.5*	-5.2	-5.4	-1.9	-4.1	70.2*	LYPLA2 confirm=74.6*
O=C(COc1ccc([N+](=O)[O-])cc1)Nc1ccccc1C(=O)NC1CC1	3.4	3.9	2.1	-0.2	-5.2	-6.2	nt
Cc1cc(C(=O)COC(=O)c2ccc(Cl)c(S(N)(=O)=O)c2)c(C)n1CC1CCCO1 (configuration not stated)	3.2	3.8	7.0	2.3	2.1	-3.2	nt
COc1ccc(-n2nc(C(=O)NCC(=O)N3CCN(Cc4ccc5c(c4)OCO5)CC3)c3ccccc3c2=O)cc1OC	50.3*	73.9*	13.4	0.6	-17.0	1.6	63.4*	LYPLA2 confirm=82.0*
Cc1cccc(CNc2ncnc3ccc(-c4ccccc4Cl)cc23)c1	-8.6	-21.1	nt	nt	-24.5	-0.6	nt
COc1ccc(CC(=O)Nc2ccc(S(=O)(=O)N3CCC(C)CC3)cc2)c(OC)c1	17.1*	-2.6	nt	nt	-5.0	-2.0	-4.6
CCS(=O)(=O)CCSc1nc2ccccc2s1	3.0	4.2	0.6	0.2	-1.1	3.3	nt
COc1cccc(-c2ccc(SCC(=O)N3CCc4ccccc43)nn2)c1	-2.1	2.8	-2.7	-11.0	-10.3	3.2	nt
CCn1c(=S)sc2c(=O)n(CC(=O)Nc3ccc(Cl)cc3)c(C)nc21	-1.8	-3.5	24.9	0.8	0.2	-4.6	nt
CCCCC1OC2(C)OC(=N)C1(C#N)C(C#N)(C#N)C2c1ccccc1 (configuration not stated)	1.4	1.1	4.8	2.4	-1.8	8.8	nt
O=C(NCc1ccccc1)c1cc[n+](CC(=O)c2cccs2)cc1	-3.1	4.5	0.2	-2.8	-0.4	-1.7	nt
COc1ccc(-n2nc(C(=O)NCC(=O)N3CCN(Cc4ccccc4)CC3)c3ccccc3c2=O)cc1	42.5*	68.7*	0.9	3.4	-5.0	-3.0	46.7*	LYPLA2 confirm=66.8*
C/C(=C\c1ccccc1)CN1CCN(c2cccc(Cl)c2)CC1	24.7*	37.4*	5.4	-0.2	-4.7	-3.7	42.5*	LYPLA2 confirm=44.1*
COc1ccccc1NC(=S)N1CCN(c2cccc(C)c2C)CC1	-2.6	-2.4	2.9	-2.6	0.4	1.0	nt
CC(=O)Nc1ccc(NC(=O)Nc2ccc3c(c2)N(C)C(=O)CS3)cc1	-1.9	8.6	2.9	4.0	22.1	-6.6	nt
COC(=O)c1cccc(NC(=O)c2ccc3c(c2)C(=O)N(Cc2cccnc2)C3=O)c1	19.7*	8.4	3.5	0.7	7.3	3.2	19.3*
COc1ccc(CCNC(=O)c2ccc3c(c2)N(Cc2ccc(F)cc2)CCS3)c(OC)c1	-1.2	-2.3	-0.6	-2.6	18.4	-0.7	nt
O=C(O)c1cc(Cl)ccc1-c1ccc(/C=C/c2cc(C(F)(F)F)[nH]c(=O)n2)o1	17.7*	31.4*	-7.9	6.0	0.4	1.5	0.0
Cc1cc(C)n2[nH]c(=O)c(N=Nc3cccc(Cl)c3)c2n1	4.7	18.4	23.8	4.9	5.4	-0.9	nt
O=C(O)CCCCCCCCCCCc1ccccc1	18.4*	25.7	6.2	3.4	-0.1	0.0	27.5*
O=C(NC(=S)Nc1sc2c(c1C(=O)O)CCCC2)c1ccccc1	78.2*	96.0*	-65.0	7.0	0.1	-2.4	71.4*	LYPLA2 confirm=87.3*
O=C(c1ccc2n[nH]nc2c1)N1CCN(c2ccc(C(F)(F)F)cn2)CC1	66.5*	61.9*	nt	nt	0.1	-5.9	57.7*	LYPLA2 confirm=70.1*
Cc1ccc(C)c(NC(=O)CN(C)C(=O)c2ccc(S(=O)(=O)N3CCCCCC3)cc2)c1	-0.7	2.1	nt	nt	-0.1	1.2	nt
COc1cccc(NC(=O)C2CCN(S(=O)(=O)c3ccc4c(c3)CC(C)N4C(C)=O)CC2)c1 (configuration not stated)	1.9	11.8	4.3	-0.5	3.7	-0.4	nt
SMILES	LYPLA1 counter	LYPLA2 counter	GSTO1 counter	Fam108B counter	PME-1 primary	PAD4 inh	LYPLA1 conf	others
O=C(NC1CC1)c1c[nH]c2ccc(S(=O)(=O)Nc3cccc(C(F)(F)F)c3)cc2c1=O	14.3*	-7.6	-3.8	-1.8	-1.1	-0.8	5.9
COC(=O)/C=c1/sc2nc3ccccc3n2c1=O	1.0	1.7	0.0	4.0	-0.4	2.4	nt
COc1ccc(C(=O)NC(=S)Nc2cccc(NC(=O)c3ccco3)c2)cc1[N+](=O)[O-]	37.3*	47.6*	-0.6	-8.2	-22.5	4.8	12.7	LYPLA2 confirm=23.6
Cc1cc(OCc2cc(C(=O)N3CCC(Oc4cccnc4)CC3)no2)cc(C)c1Cl	30.4*	59.5*	-4.3	-0.6	4.7	-3.3	33.2*	LYPLA2 confirm=62.1*
Cc1nc([N+](=O)[O-])c(N2CCN(Cc3ccccc3)CC2)n1Cc1ccccc1	32.9*	-1.4	0.7	-0.1	5.8	1.2	33.3*
Cc1nn(C)c(C(=O)Sc2cccc(Cl)c2)c1[N+](=O)[O-]	0.4	-0.7	6.5	1.4	-0.7	-1.7	nt
COc1ccc(N2CCN(C(=O)CNC(=O)c3cn(-c4ccccc4OC)c(=O)c4ccccc34)CC2)cc1	15.4*	76.3*	2.6	-1.5	3.1	-2.8	25.7*	LYPLA2 confirm=81.0*
O=C(CCNc1ccc(Cc2ccncc2)cc1)c1cccc([N+](=O)[O-])c1	18.3*	20.4	5.9	7.3	10.5	-3.2	35.6*
